This passage reports outcome and AC50 results from PubChem BioAssay (EPA / NIEHS).

Where “and” joins values, the source holds several entries; their conditions need not be identical. Identical values can stand only once. More than one record can exist for a structure, and the calls need not agree. Calls of active or inactive are those of the source. The calls were made as follows: active = hit-call score of the fitted dose curve at least 0.9, where 1 is the maximum; inactive = score below 0.9.

Myc proto-oncogene protein (Homo sapiens), sequence (P01106 whole entry, looked up): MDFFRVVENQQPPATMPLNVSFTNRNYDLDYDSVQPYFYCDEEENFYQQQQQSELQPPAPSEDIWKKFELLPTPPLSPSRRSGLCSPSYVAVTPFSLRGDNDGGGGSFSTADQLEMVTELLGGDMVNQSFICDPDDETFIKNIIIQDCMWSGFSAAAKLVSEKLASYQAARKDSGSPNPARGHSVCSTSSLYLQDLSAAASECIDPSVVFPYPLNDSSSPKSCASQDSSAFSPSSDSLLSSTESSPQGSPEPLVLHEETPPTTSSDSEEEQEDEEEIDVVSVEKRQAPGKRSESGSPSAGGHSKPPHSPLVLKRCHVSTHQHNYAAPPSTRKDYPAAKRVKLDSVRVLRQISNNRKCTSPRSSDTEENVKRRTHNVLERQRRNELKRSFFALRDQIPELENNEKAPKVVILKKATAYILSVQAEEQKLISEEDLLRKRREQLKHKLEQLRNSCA

The target of this assay is Myc proto-oncogene protein (Homo sapiens) (UniProt P01106). Description: ATG_Myc_CIS: Attagene CIS-FACTORIAL HepG2 Assay for human Myelocytomatosis (Myc) Proto-Oncogene Transcription Factor (AID 2282990). The note with it: HepG2, Attagene cis-reporter transcription factor activity; actives raise or lower the signal. The protocol:
ATG_CIS is a cell-based, multiplexed-readout assay that uses HepG2, a human liver cell line, with measurements taken at 24 hours after chemical dosing in a 24-well plate.ATG_Myc_CIS is one of 52 assay component(s) measured or calculated from the ATG_CIS assay. It is designed to make measurements of mRNA induction, a form of inducible reporter, as detected with fluorescence intensity signals by Reverse transcription polymerase chain reaction (RT-PCR) and Capillary electrophoresis technology.Data from the assay component ATG_Myc_CIS was analyzed into 1 assay endpoint. This assay endpoint, ATG_Myc_CIS, was analyzed with bidirectional fitting relative to DMSO as the negative control and baseline of activity. Using a type of inducible reporter, measures of mRNA for gain or loss-of-signal activity can be used to understand the reporter gene at the transcription factor-level as they relate to the gene MYC. Furthermore, this assay endpoint can be referred to as a primary readout, because this assay has produced multiple assay endpoints where this one serves a reporter gene function. To generalize the intended target to other relatable targets, this assay endpoint is annotated to the dna binding intended target family, where the subfamily is basic helix-loop-helix leucine zipper.
Human liver HepG2 cells are transiently transfected with multiple reporter transcription units (MRTUs) in 6-well plates using FuGene 6 reagent (Roche; 3 ml FuGene/1 mg DNA). The MRTU constructs are regulated by a cis-regulating element (promoter). […] A major difference between the CIS and TRANS system is that in CIS activities of endogenous TFs are measured, whereas the TRANS assay evaluates changes in activities of exogenous, chimeric NR-Gal4 proteins. […] At the end of 24 hour incubation, total RNA was isolated using TriZol reagent (Invitrogen). The isolated RNA is then reverse-transcribed using oligo(dT) primer and Mo-MLV reverse transcriptase (Invitrogen) with DNAse I (Ambion) treatment for 30 min. The one-tenth of the produced cDNA was amplified by PCR using Taq DNA polymerase (Invitrogen) and two reporter sequence-specific primers. The PCR products were fluorescently labeled by primer extension with 6-arboxyfluorescein (6-FAM) 5'-labeled reporter sequence-specific primer (2 min at 95 C, 20 s at 68 C and 10 min at 72 C) and these products were digested with 5U of HpaI (New England Biolabs) for 2h at 37 C. The fragments were purified using Qiaquick PCR columns (Qiagen), analyzed on an ABI 3130xL genetic analyzer (Applied Biosystems) with peak positions identified by using a set of X-rhodamine (ROX)-labeled MapMarker1000 molecular weight standards (BioVentures). The raw capillary electrophoresis data was processed using Attagraph software (Attagene).
As usually defined, the AC50 is the concentration giving half of the maximal activity seen. `OCCC(F)(F)C(F)(F)C(F)(F)C(F)(F)C(F)(F)C(F)(F)C(F)(F)C(F)(F)F`: the compound was classed as inactive and the AC50 is 150 µM (active).
Turning to `C[C@@H]1C[C@H]2[C@@H]3CCC4=CC(=O)C=C[C@]4(C)[C@@]3(F)[C@@H](O)C[C@]2(C)[C@@]1(O)C(=O)COP(=O)(O)O`, the outcome was inactive.
Take `CCCCOCCO`: the compound was classed as inactive.
Consider `N#C[C@@H]1CC(F)(F)CN1C(=O)CNC1CC2CCC(C1)N2c1ncccn1` (stereo not given in full), for which the outcome was inactive.
On to `COC(=O)CCCCC(=O)OC`, for which the outcome was inactive.
Same read-out and setting: under `OC1CCCCC1` stands “inactive”.
Regarding `CCN(CC)CCNc1ccc(CNC=O)c2sc3ccc(OC)cc3c(=O)c12`, the AC50 is 0.508 µM (active).
Consider `CCCCCCCCCCCCc1ccccc1S(=O)(=O)O`, for which the result was inactive.
On the same count and under the same terms, to `C=C(C)C(=O)OCCC(F)(F)C(F)(F)C(F)(F)C(F)(F)C(F)(F)C(F)(F)F` belongs “inactive”; to `COc1ccc([N+](=O)[O-])cc1N`, “inactive”.
As to `c1ccc2cc3c(ccc4ccccc43)cc2c1`, the outcome was inactive.
Regarding `CCc1nn(C2CCCCC2)c2cc(C3(C#N)CCC(C(=O)O)CC3)ccc12` (stereo not given), the call was inactive.
As to `CCCCC[C@H](O)CC(=O)CCc1ccc(O)c(OC)c1`, the compound was called inactive.
On to `Cc1cc(C)c(O)c(C)c1`, for which the compound was called inactive.
`Nc1cccc2c(N)cccc12`: the compound was classed as inactive.
In the case of `CN1CCC[C@H]1c1cccnc1`, the compound was classed as inactive.
Consider `CC#C[C@]1(O)CC[C@H]2[C@@H]3CCC4=CC(=O)CCC4=C3[C@@H](c3ccc(N(C)C)cc3)C[C@@]21C`, for which the outcome was inactive; the AC50 is 160 µM (active) and 100 µM (active).
For `CCC(=C(c1ccc(O)cc1)c1ccc(OCCN(C)C)cc1)c1ccccc1`, the result was inactive and the AC50 was 13.1 µM (active).
With `CC[C@H](c1ccc(O)cc1)[C@@H](CC)c1ccc(O)cc1`, the compound was called inactive.
On to `Oc1cc2ccccc2c2ccccc12`, for which the call was inactive.
With `FC(F)(I)C(F)(F)C(F)(F)C(F)(F)C(F)(F)C(F)(F)I`, the outcome was inactive.
Turning to `NC(=O)N(O)[C@@H]1C=C[C@H](Oc2cccc(Oc3ccc(F)cc3)c2)C1`, the call was inactive.
As to `CCCCCCCCOC(=O)CCCCCCCCC(=O)OCCCCCCCC`, the compound was classed as inactive.
Same read-out and setting: to `ClC1=C(Cl)C(Cl)(Cl)C(Cl)=C1Cl` belongs “inactive”; to `OC1CCC(C2CCCCC2)CC1` (stereo not given), “inactive”; to `CCCCCCC(=O)O`, “inactive”.
The same measure, in the same setting: under `CCCOC(=O)c1ccc(O)cc1` stands “inactive”.
The same measure, in the same setting: to `CC(=O)CC(C)(C)O` belongs “inactive”; to `O=C(O)c1ccccc1C(c1ccc(O)cc1)c1ccc(O)cc1`, “inactive”; to `O=C(OCCOCCOC(=O)c1ccccc1)c1ccccc1`, “inactive”.
Consider `CC(O)CO` (stereo not given), for which the call was inactive.
For the compound `Cc1oc(-c2ccccc2)nc1CCOc1ccc(C[C@H](Nc2ccccc2C(=O)c2ccccc2)C(=O)O)cc1`, the AC50 is 18 µM (active).
For `CCCCC(CC)COC(=O)CCCCC(=O)OCc1ccccc1` (stereo not given), the compound was classed as inactive.
Same read-out and setting: under `COc1cc(CCC(=O)CC(=O)CCc2ccc(O)c(OC)c2)ccc1O` stands “inactive”; under `CN1CCN(c2ccccc2/C=C2\SCCN(c3ccc(Cl)c(Cl)c3)C2=O)CC1`, “inactive”.
The same measure, in the same setting: to `CCC(C)(C)C1CCC(O)CC1` (stereo not given) belongs “inactive”.
Same read-out and setting: to `CCCCCCCCC(=O)O` belongs “inactive”.
